Test results as given in PubChem BioAssay (Tox21).
Inconclusive results are not listed. Calls of active or inactive are those of the source. Calls follow the shape of the dose curve; as a rule, active = well fitted activation curve with a large enough effect in the signal ratio in the repeat runs (not every such curve was filed as active); inconclusive = weak or mixed curves, or effect the other way; inactive = flat fitted curve, though single readings scatter; the % refers to the signal ratio.

Experiment: qHTS assay to identify small molecule agonists of the endoplasmic reticulum stress response signaling pathway (AID 1159516)
Settings: ESRE-bla HeLa, ER stress beta-lactamase reporter, 5 h; series mostly up to 61 µM
Text: National Center for Advancing Translational Sciences [NCATS]
NIH Chemical Genomics Center [NCGC]
U.S. Environmental Protection Agency [EPA]
National Institutes of Environmental Health Sciences [NIEHS]
National Toxicology Program [NTP]
U.S. Food and Drug Administration [FDA]
Endoplasmic Reticulum (ER) plays an important role in cellular signaling, protein folding/maturation, stress response, lipid biosynthesis, calcium storage and release etc. Under stress conditions, proteins in ER misfold or unfold, and leading to the expression of ER stress responsive genes. ER stress has been associated with a variety of pathophysiological conditions such as cancer, inflammation, neurodegenerative diseases, diabetes, ischemic heart disease etc. To identify the compounds that induce ER stress response, an ER stress reporter cell line, CellSensor ESRE-bla HeLa (Life Technologies, Carlsbad, CA) containing a beta-lactamase reporter gene under control of the Endoplasmic reticulum Stress Response Element (ESRE) was used to screen Tox21 10K compound library.
Tox21 Assay Protocol Summary:
ESRE-bla HeLa cells were dispensed at 1,500 cells/6 uL of assay medium per well into black wall/clear-bottom 1536-well plates using a Multidrop Combi (ThermoFisher Scientific, Waltham, MA) dispenser. After the assay plates were incubated at 37 C and 5% CO2 for an overnight, 23 nL of compounds dissolved in DMSO, positive controls or DMSO only was transferred to the assay plate by a Pintool station (Kalypsys, San Diego, CA). The assay plates were incubated at 37 C and 5% CO2 for 5 hr. One uL of LiveBLAzer B/G FRET substrate (Life Technologies) was added using a Flying Reagent Dispenser (Aurora Discovery, San Diego, CA) and the plates were incubated at room temperature for 2 hr. Fluorescence intensity (405 nm excitation, 460 nm and 530 nm emissions) was measured using an Envision plate reader (PerkinElmer, Shelton, CT).

Row | Compound | outcome
1 | Nc1ccc([N+](=O)[O-])cc1[N+](=O)[O-] | inactive
2 | C=CC(=O)OC(C)(C)C | inactive
3 | Cc1cc(=O)[nH]o1 | inactive
4 | CCCCC(O)(Cn1cncn1)c1ccc(Cl)cc1Cl (stereo not given) | inactive
5 | CCOP(=S)(OCC)SCn1nnc2ccccc2c1=O | inactive
6 | CCCCN=C=O | inactive
7 | Cc1ccc(N)cc1C | inactive
8 | CC(=O)[C@H]1CC[C@H]2[C@@H]3CC[C@H]4C[C@](C)(O)CC[C@]4(C)[C@H]3CC[C@]12C | inactive
9 | CC(Cl)C(C)Cl (stereo not given) | inactive
10 | Clc1cccc(SC2CCNCC2)n1 | inactive
11 | CC(=O)c1cc2c(cc1C)C(C)(C)C(C)CC2(C)C (stereo not given) | inactive
12 | O=C(NC(=O)c1c(F)cccc1F)Nc1cc(Cl)c(Oc2ncc(C(F)(F)F)cc2Cl)c(Cl)c1 | inactive
13 | CN(C)c1ccc(N(C)C)cc1 | inactive
14 | COCCOCCO | inactive
15 | CCN(C)N=O | inactive
16 | COP(=S)(OC)Oc1ccc([N+](=O)[O-])cc1Cl | inactive
17 | Cl/C=C\Cl | inactive
18 | c1ccoc1 | inactive
19 | COP(=S)(OC)Oc1cc(Cl)c(I)cc1Cl | inactive
20 | CCn1cc[n+](C)c1 | inactive

Row | Compound | outcome
21 | N#Cc1cc(I)c(O)c(I)c1 | inactive
22 | CCCC(Cn1cncn1)c1ccc(Cl)cc1Cl (stereo not given) | inactive
23 | CCCCc1c(C)nc(NCC)nc1OS(=O)(=O)N(C)C | inactive
24 | ClCc1cccc(Cl)c1 | inactive
25 | N#Cc1ccc(Cl)cc1 | inactive
26 | CC(C)O.CC(C)O.OCCN(CCO)CCO.OCCN(CCO)CCO.[Ti] | inactive
27 | CCCCNP(N)(N)=S | inactive
28 | CCC(COC(=O)c1cc(OC)c(OC)c(OC)c1)(c1ccccc1)N(C)C (stereo not given) | inactive
29 | O=C(NC(=O)c1c(F)cccc1F)Nc1ccc(OC(F)(F)C(F)OC(F)(F)F)c(Cl)c1 (stereo not given) | inactive
30 | Oc1ccc(Cl)c(Cl)c1Cl | inactive
31 | CCCC(=O)Cl | inactive
32 | C[C@@H]1CC[C@H]2[C@@H](C)C(=O)O[C@@H]3O[C@@]4(C)CC[C@@H]1[C@]32OO4 | inactive
33 | CCOP(O)OCC | inactive
34 | COCC(C)N(C(=O)CCl)c1c(C)csc1C (stereo not given) | inactive
35 | CO/N=C(/C(=O)OC)c1ccccc1COc1ccccc1C | inactive
36 | N#CCC#N | inactive
37 | CC1C(=O)C[C@]2(C(C)C)C[C@H]12 (stereo not given in full) | inactive
38 | CC1(C)CCC(Cc2ccc(Cl)cc2)C1(O)Cn1cncn1 (stereo not given) | inactive
39 | CC(c1ccc(O)cc1)(c1ccc(O)cc1)c1ccc(O)cc1 | inactive
40 | CN1[C@@H]2CC[C@H]1CC(OC(=O)c1cc(Cl)cc(Cl)c1)C2 (stereo not given in full) | inactive
